Source: PubChem BioAssay (several laboratories)
TLR4-MyD88 BLA: TLR4-MyD88 interaction inhibition in cells; O00206+Q99836; HeLa CL3-4 TLR4/MyD88 BLA complementation, FRET ratio; inhibition, % at 8.4 µM; 0.18% of 200,000 active; AID 861; in the data active = inhibition above about 25%;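 note: 0% = vehicle and 100% = reference inhibitor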
Target sequence (O00206 whole entry, looked up): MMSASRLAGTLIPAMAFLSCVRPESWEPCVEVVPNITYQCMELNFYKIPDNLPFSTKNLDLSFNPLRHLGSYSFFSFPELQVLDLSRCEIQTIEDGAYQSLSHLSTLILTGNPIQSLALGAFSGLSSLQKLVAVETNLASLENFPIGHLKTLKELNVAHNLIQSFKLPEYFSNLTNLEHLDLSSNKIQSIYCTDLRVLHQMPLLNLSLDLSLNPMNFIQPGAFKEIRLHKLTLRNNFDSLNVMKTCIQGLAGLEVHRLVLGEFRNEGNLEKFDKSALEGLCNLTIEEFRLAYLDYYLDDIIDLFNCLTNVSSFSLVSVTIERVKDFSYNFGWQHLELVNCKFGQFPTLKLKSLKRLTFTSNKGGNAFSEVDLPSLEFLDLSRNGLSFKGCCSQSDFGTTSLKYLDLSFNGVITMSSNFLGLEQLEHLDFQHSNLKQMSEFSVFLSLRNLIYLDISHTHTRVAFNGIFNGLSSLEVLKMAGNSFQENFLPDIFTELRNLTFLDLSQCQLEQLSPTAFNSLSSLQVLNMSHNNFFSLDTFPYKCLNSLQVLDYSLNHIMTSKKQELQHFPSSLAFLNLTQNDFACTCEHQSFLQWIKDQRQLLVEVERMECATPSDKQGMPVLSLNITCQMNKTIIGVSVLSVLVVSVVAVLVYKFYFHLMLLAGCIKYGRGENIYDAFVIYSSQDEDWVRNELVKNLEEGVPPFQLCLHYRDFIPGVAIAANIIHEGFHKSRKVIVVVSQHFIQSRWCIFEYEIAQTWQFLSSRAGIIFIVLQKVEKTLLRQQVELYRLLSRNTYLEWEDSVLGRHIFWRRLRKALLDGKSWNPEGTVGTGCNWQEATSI
Target sequence (Q99836 whole entry, looked up): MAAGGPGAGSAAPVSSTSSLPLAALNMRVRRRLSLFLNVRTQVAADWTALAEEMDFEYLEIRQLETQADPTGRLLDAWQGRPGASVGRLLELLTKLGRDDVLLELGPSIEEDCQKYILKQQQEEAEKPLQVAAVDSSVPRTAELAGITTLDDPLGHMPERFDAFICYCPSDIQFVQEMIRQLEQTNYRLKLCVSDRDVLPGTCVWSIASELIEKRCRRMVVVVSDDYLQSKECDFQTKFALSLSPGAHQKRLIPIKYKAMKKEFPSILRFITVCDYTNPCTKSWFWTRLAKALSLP
ANO1 activ: activators or potentiators of mouse TMEM16A chloride channel | HEK293 TMEM16A/YFP-H148Q/I152L, iodide quench fluorescence; stronger effect = lower value | B-score at 10 µM | 0.3% of 340,000 active | AID 623877;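 active = fluorescence-ratio B-score plate-corrected deviation score at least 3 library SD below zero, with starting fluorescence score within 5 deviations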;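 note: channel opened by trigger with iodide after compound preincubation; score built on the fluorescence ratio of max minus min over baseline; more negative score means more quench and so TMEM16A activation or potentiation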
TMEM16A inh: blocks the mouse calcium-activated chloride channel TMEM16A | Q8BHY3 | HEK293 TMEM16A/YFP iodide influx fluorescence, ionomycin | normalized B-score (activity score, 25-100; higher = stronger inhibition) at 10 µM | 1.2% of 310,000 active;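 active = ratio plate-corrected score three or more library SD toward inhibition, starting fluorescence score within five deviations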;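 note: score derived from kinetic fluorescence span divided by baseline fluorescence per well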
m5-HT2A agonist: agonists of mouse serotonin 5-HT2A receptor (HTR2A). CHO-K1 mHTR2A beta-arrestin complementation, luminescence; percent of 30 µM serotonin response. P35363. AID 624169. activation, % at 7.6 µM. 0.66% of 360,000 active;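 active = activation above a run cutoff, the mean activation of all tested compounds plus 3 SD, cut at about 14% in these data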;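 note: 0% = plate median of compound wells and 100% = 30 µM serotonin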
NOD2-RIPK2 inh: blocks binding of human NOD2 to RIPK2. 0.38% of 360,000 active. inhibition, % at 4.98 µM. CHO BLA complementation NOD2-RIPK2, CCF4 ratio; in the data active = inhibition above about 21%;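 note: 0% = vehicle only and 100% = reference blocker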
TLR9-MyD88 block: TLR9-MyD88 interaction inhibition; 0.21% of 340,000 active; AID 504734; CHO BLA complementation TLR9-MyD88, CCF4 FRET ratio; inhibition, % at 4.98 µM; Q9NR96+Q99836;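 active = inhibition above the mean over all tested compounds plus 3 SD, cut at about 21% in these data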;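 note: 0% = DMSO only wells and 100% = clavulanate BLA inhibitor control wells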
TMEM16A reconf: reconfirmed blocker of mouse TMEM16A calcium-activated chloride channel | shares compounds with TMEM16A inh | HEK293 TMEM16A/YFP-H148Q, iodide quench fluorescence; ionomycin added to raise cell calcium | inhibition, % at 10 µM | 39% of 2,300 active;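 active = mean duplicate percent inhibition, scaled so buffer wells are 0 and the reference blocker 100, over three buffer SD above buffer mean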
TMEM16A Ca cntr: calcium mobilization counter-screen hit for TMEM16A inhibitor series. AID 652231. 2% of 2,300 active. shares compounds with TMEM16A inh. calcium response (% of ionomycin), % at 10 µM. TMEM16A/YFP HEK293, Fluo4 calcium mobilization;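 active = duplicate-averaged calcium signal over 20% of the ionomycin maximum, relative to buffer baseline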;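 note: each well's signal is peak minus trough fluorescence divided by its pre-addition baseline; 0% = buffer wells and 100% = ionomycin wells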
Parental YFP cnt: acts in parental YFP-HEK293 cells lacking TMEM16A, counter-screen | shares compounds with TMEM16A inh | iodide YFP quench, ionomycin | YFP ratio F(max-min)/F0 at 10 µM | 2,300 tested, under 10 active;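 active = yellow fluorescent protein signal ratio exceeding the buffer control mean by over 5 SD of those controls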;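 note: ratio is mean of duplicate wells from kinetic YFP trace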
ClC-1 rat inh: rat ClC-1 inhibition, TMEM16A specificity screen. shares compounds with TMEM16A inh. CHO ClC-1-YFP, iodide influx fluorescence quench; iodide control reads 0, buffer control 100. ratio percent, % at 10 µM. 2,300 tested, under 10 active. AID 652236;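 active = duplicate-mean ratio percent above the mean of iodide-only control wells, which defines zero, plus 5 of their SD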;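 note: higher percent means stronger block of ClC-1 iodide influx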
* = called active by the depositor; i = inactive; . = not tested or not shown. Hits are enriched below; roughly 2.4% of the tested compounds scored in any of these assays.

SMILES	TLR4-MyD88 BLA	ANO1 activ	TMEM16A inh	m5-HT2A agonist	NOD2-RIPK2 inh	TLR9-MyD88 block	TMEM16A reconf	TMEM16A Ca cntr	Parental YFP cnt	ClC-1 rat inh
O=C(c1ccc(F)cc1)C1CCN(C(=O)N2CCOCC2)CC1	-15	i	i	1	-3	10	i	i	-1.1	-12
CCN(CC)c1ccc2cc(-c3nnc(-c4ccc(Br)cc4)o3)c(=O)oc2c1	11	.	.	.	.	.	.	.	.	.
COc1ccc(NC(=O)c2nc(S(=O)(=O)Cc3cccc(C)c3)ncc2Cl)c(OC)c1	.	i	i	-3	9	4	.	.	.	.
N#C/C(=N\Nc1cccc(Cl)c1)C(=O)c1ccccc1	-6	i	100*	-2	-3	3	26%*	i	-1	-8
CN(Cc1cccs1)c1ncnc2sccc12	0	i	25*	0	-8	0	i	i	-1.1	-18
Cc1ccc(OCC(O)CN2CCN(c3ccccc3)CC2)cc1 (configuration not stated)	9	i	i	1	-5	-10	.	.	.	.
COc1ccc(Cc2nc(C(=O)Nc3ccccc3)cs2)cc1	-7	i	100*	-2	6	-5	24%*	i	-1.1	-15
Cc1cc(C)cc(CC(=O)N2CCC2(C)C(=O)NS(=O)(=O)c2ccccc2C)c1 (configuration not stated)	.	.	.	0	0	.	.	.	.	.
Oc1ccccc1Nc1nc(NCc2ccco2)c2ccccc2n1	.	i	i	-7	3	-7	.	.	.	.
COc1cccc(-c2cc3nc(-c4ccccc4)cc(N4CCCC(O)C4)n3n2)c1 (configuration not stated)	6	i	i	-2	-8	4	.	.	.	.
CC(=O)c1ccc(NC(=O)c2ccc(CSc3ccccc3)o2)cc1	7	i	100*	-3	-11	-1	22%*	i	-0.89	-9
Fc1ccc(NC(=S)NNc2ncc(C(F)(F)F)cc2Cl)c(F)c1	14	i	25*	-12	-2	-12	30%*	i	-1	-14
O=C(c1ccco1)N1CCN(c2nc(C3CC3)nc3sc4c(c23)CCCC4)CC1	0	i	i	2	1	4	.	.	.	.
COc1ccc2c(CC(=O)Nc3ncc(C)s3)coc2c1	3	i	i	2	0	-13	.	.	.	.
CC(=O)N1CCOc2ccc(S(=O)(=O)N3CCC(C(=O)Nc4ccc(C)cc4)CC3)cc21	.	i	i	-1	6	-8	.	.	.	.
Cc1cccc(C)c1-n1nnnc1C1(C)CCC(=O)N1Cc1cccc(C(F)(F)F)c1 (configuration not stated)	.	.	.	4	0	.	.	.	.	.
O=[N+]([O-])c1ccc(NN=Cc2ccccc2O)nc1	.	i	.	-23	19	15	.	.	.	.
CC(=O)c1ccc(OCCCC(=O)N2CCN(S(=O)(=O)c3ccc(C(C)C)cc3)CC2)cc1	.	i	25*	-3	2	-3	i	i	-1	-12
O=S(=O)(c1ccccc1Cl)N1CCCC1c1nc(-c2ccccc2Cl)no1 (configuration not stated)	-10	i	100*	2	-4	2	18%*	i	-1.1	-14
O=C(COC(=O)c1cccc(NC(=O)c2ccco2)c1)c1ccc(Br)cc1	1	i	100*	-1	-11	-1	i	i	-0.93	-10
CC(C)Oc1cc(NC(=O)CS(=O)CC(=O)Nc2cccc(C(F)(F)F)c2)c(Cl)cc1Cl (configuration not stated)	-4	i	100*	0	-2	2	i	i	-1.1	-6
CCc1ccc(C2=NN(S(C)(=O)=O)C(c3cccs3)C2)cc1 (configuration not stated)	4	i	i	-3	-13	-2	.	.	.	.
CC(C)CNC(=S)NC(=O)c1csc([N+](=O)[O-])c1	.	i	i	-2	6	-5	.	.	.	.
CCOC1=C2[C@@H](CN(S(=O)(=O)c3ccccc3)[C@H]2c2ccccc2)[C@H]2C(=O)N(c3ccccc3)C(=O)[C@H]2C1	.	.	.	-4	-13	.	.	.	.	.
N#Cc1ccc(C(C(=O)Nc2ccc3c(c2)OCCO3)n2c(=O)c(-c3ccco3)nc3ccccc32)cc1 (configuration not stated)	.	.	.	-5	-12	.	.	.	.	.
SMILES	TLR4-MyD88 BLA	ANO1 activ	TMEM16A inh	m5-HT2A agonist	NOD2-RIPK2 inh	TLR9-MyD88 block	TMEM16A reconf	TMEM16A Ca cntr	Parental YFP cnt	ClC-1 rat inh
O=S(=O)(Nc1nc2ccccc2nc1Cl)c1ccc2ccccc2c1	-5	i	100*	-1	4	-12	28%*	i	-1	-12
CCCNC(=O)Nc1cccc(NC(C)=O)c1	.	i	i	-1	7	-7	.	.	.	.
CCc1ccccc1N(C)C(=O)CCc1nc(-c2ccc(C)cc2)no1	3	i	100*	0	9	1	i	i	-1.1	6
O=C(N/N=C/c1cn(Cc2ccccc2)c2ccccc12)c1cccnc1	-11	i	i	-9	2	4	.	.	.	.
CCOC(=O)CCc1c(C)c2ccc(OC(C)C(=O)OCC)c(C)c2oc1=O (configuration not stated)	-8	i	100*	1	1	0	34%*	i	-0.98	-29
C=C1CCN(C(CC(C)C)C(=O)OC)S(=O)(=O)c2ccccc21 (configuration not stated)	.	i	25*	-5	-2	0	i	i	-1.2	-4
N#Cc1c(-c2ccccc2)nc(SCc2ccc(Cl)cc2)[nH]c1=O	.	i	100*	2	2	-5	i	i	-1.2	-18
O=C(c1ccc(S(=O)(=O)Nc2ccccc2)cc1)N1CCC1	.	i	i	2	-6	-7	.	.	.	.
Cc1ccc(-c2nnc(N3CCN(c4ccccn4)CC3)c3ccccc23)cc1	-7	i	25*	4	-2	-3	28%*	i	-0.99	-17
COc1ccc(NC(=O)COC(=O)Cn2cnc3ccccc32)cc1	.	i	.	8	1	1	.	.	.	.
Cn1c(=O)n(CC(=O)N2CCN(c3nnc(-c4ccccc4)c4ccccc34)CC2)c2ccccc21	4	i	25*	1	-14	4	i	i	-1	-8
C/C(=N\NC(=O)c1ccccc1F)c1ccc2c(c1)Nc1ccccc1S2	18	i	i	-1	6	0	.	.	.	.
CCOC(=O)C1(Cc2cccc(OC)c2)CCN(C/C=C/c2ccc(OC)cc2)CC1	1	i	25*	-9	2	-4	i	i	-1.2	-18
CC(C)(C)NC(=O)C(c1ccc(C(F)(F)F)cc1)n1c(=O)c(-c2ccccc2)nc2ccccc21 (configuration not stated)	.	.	.	1	-1	.	.	.	.	.
